Test results reported in PubChem BioAssay AID1159580 (chemical genetic matrix, 2015).
Screen size: about 5,500 compounds; about 2,000 (36%) were called active. Roughly 18% stayed inconclusive and do not appear here. No stated cut-off is given here; in the data, active means normalized growth mostly below about 0.91 (no sharp cut-off); inconclusive means no clear call, values can overlap the other calls; inactive means mostly above about 0.92. This is one part of the list.

Assay: chemical genetic growth profiling, strain panel (AID 1159580);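 further: tested at 20 µM; growth read once vehicle control cultures reached saturation at 30 °C; 1 = growth at the plate median or of vehicle wells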
Settings: growth OD
[1] = S. cerevisiae deletion strains, locus YAL013W, strain DEP1, stronger effect = lower value
[2] = S. cerevisiae deletion strains, locus YBR229C, strain ROT2, stronger effect = lower value
[3] = S. cerevisiae deletion strains, locus YDL101C, strain DUN1, stronger effect = lower value
[4] = S. cerevisiae deletion strains, locus YDR150W, strain NUM1, stronger effect = lower value
[5] = S. cerevisiae deletion strains, locus YEL061C, strain CIN8, stronger effect = lower value
[6] = S. cerevisiae deletion strains, locus YGR078C, strain PAC10, stronger effect = lower value
[7] = S. cerevisiae deletion strains, locus YHR030C, strain SLT2, stronger effect = lower value
[8] = S. cerevisiae deletion strains, locus YJR043C, strain POL32, stronger effect = lower value
[9] = S. cerevisiae deletion strains, locus YJR075W, strain HOC1, stronger effect = lower value
[10] = S. cerevisiae deletion strains, locus YLR039C, strain RIC1, stronger effect = lower value
[11] = S. cerevisiae deletion strains, locus YLR262C, strain YPT6, stronger effect = lower value
[12] = S. cerevisiae deletion strains, locus YMR263W, strain SAP30, stronger effect = lower value
[13] = S. cerevisiae deletion strains, locus YMR307W, strain GAS1, stronger effect = lower value
[14] = S. cerevisiae deletion strains, locus YNL153C, strain GIM3, stronger effect = lower value
[15] = S. cerevisiae deletion strains, locus YNL322C, strain KRE1, stronger effect = lower value
[16] = S. cerevisiae deletion strains, locus YOL006C, strain TOP1, stronger effect = lower value
[17] = S. cerevisiae deletion strains, locus YPL055C, strain LGE1, stronger effect = lower value
[18] = S. cerevisiae deletion strains, locus YPL241C, strain CIN2, stronger effect = lower value

Measured: normalized growth

Cc1oc(S(=O)(=O)N(C)C)cc1C(=O)O
inactive: [1] 1.03 | [2] 1 | [3] 0.952 | [4] 1 | [5] 1.02 | [6] 1.01 | [7] 1.06 | S. cerevisiae deletion strains, locus YHR087W, strain rtc3, stronger effect = lower value 1.03 | S. cerevisiae deletion strains, locus YJL187C, strain SWE1, stronger effect = lower value 0.997 | [8] 0.987 | [9] 1 | [10] 1.07 | S. cerevisiae deletion strains, locus YLR058C, strain SHM2 (second series), stronger effect = lower value 1 | S. cerevisiae deletion strains, locus YLR085C, strain ARP6, stronger effect = lower value 1.08 | [11] 1.01 | S. cerevisiae deletion strains, locus YML094W, strain GIM5, stronger effect = lower value 1.06 | S. cerevisiae deletion strains, locus YMR219W, strain ESC1, stronger effect = lower value 1.01 | [12] 0.985 | [13] 0.976 | [14] 1.01 | S. cerevisiae deletion strains, locus YNL298W, strain CLA4 (second series), stronger effect = lower value 1 | [15] 1 | S. cerevisiae deletion strains, locus YNR030W, strain Alg12, stronger effect = lower value 1.02 | [16] 1.06 | [17] 1.08 | [18] 1.09 | S. cerevisiae deletion strains, locus YPR135W, strain CTF4, stronger effect = lower value 1.34

O=C(CCCCCCCCCCCCC1CCCC1)Nc1ccc(S(=O)(=O)c2ccc(NC(=O)CCCCCCCCCCCCC3CCCC3)cc2)cc1
inactive: [1] 1.01 | S. cerevisiae deletion strains, locus YBR021W, strain FUR4, stronger effect = lower value 1.04 | [2] 1.02 | S. cerevisiae deletion strains, locus YCL029C, strain bik1, stronger effect = lower value 0.992 | S. cerevisiae deletion strains, locus YDL035C, strain GPR1, stronger effect = lower value 1.02 | S. cerevisiae deletion strains, locus YDL074C, strain BRE1, stronger effect = lower value 1.07 | [3] 1.03 | S. cerevisiae deletion strains, locus YDL134C, strain PPH21, stronger effect = lower value 1.03 | S. cerevisiae deletion strains, locus YDL185W, strain tfp1, stronger effect = lower value 1.01 | S. cerevisiae deletion strains, locus YDL192W, strain arf1, stronger effect = lower value 0.997 | S. cerevisiae deletion strains, locus YDR101C, strain arx1, stronger effect = lower value 0.989 | [4] 1.02 | S. cerevisiae deletion strains, locus YDR162C, strain NBP2, stronger effect = lower value 1.03 | S. cerevisiae deletion strains, locus YDR318W, strain mcm21, stronger effect = lower value 0.989 | S. cerevisiae deletion strains, locus YDR388W, stronger effect = lower value 0.983 | S. cerevisiae deletion strains, locus YDR502C, strain sam2, stronger effect = lower value 1 | [5] 1.02 | S. cerevisiae deletion strains, locus YER110C, stronger effect = lower value 0.99 | S. cerevisiae deletion strains, locus YER155C, strain BEM2, stronger effect = lower value 1.02 | S. cerevisiae deletion strains, locus YER167W, strain BCK2, stronger effect = lower value 1.03 | S. cerevisiae deletion strains, locus YGL078C, strain dbp3, stronger effect = lower value 0.992 | S. cerevisiae deletion strains, locus YGL086W, strain mad1, stronger effect = lower value 1 | S. cerevisiae deletion strains, locus YGL248W, strain PDE1, stronger effect = lower value 1.03 | [6] 1.03 | S. cerevisiae deletion strains, locus YGR135W, strain pre9, stronger effect = lower value 1.01 | S. cerevisiae deletion strains, locus YGR229C, strain SMI1, stronger effect = lower value 1.03 | S. cerevisiae deletion strains, locus YGR252W, strain gcn5, stronger effect = lower value 0.984 | [7] 1.02 | S. cerevisiae deletion strains, locus YHR079C, strain IRE1 (second series), stronger effect = lower value 0.99 | S. cerevisiae deletion strains, locus YHR094C, strain hxt1, stronger effect = lower value 0.996 | S. cerevisiae deletion strains, locus YHR129C, strain ARP1, stronger effect = lower value 1.02 | S. cerevisiae deletion strains, locus YHR200W, strain rpn10, stronger effect = lower value 0.998 | S. cerevisiae deletion strains, locus YIL066C, strain RNR3, stronger effect = lower value 1.02 | S. cerevisiae deletion strains, locus YIL073C, strain SPO22, stronger effect = lower value 0.99 | S. cerevisiae deletion strains, locus YIL125W, strain kgd1, stronger effect = lower value 1 | S. cerevisiae deletion strains, locus YIR030C, strain dcg1, stronger effect = lower value 0.99 | S. cerevisiae deletion strains, locus YJL095W, strain BCK1, stronger effect = lower value 1.04 | S. cerevisiae deletion strains, locus YJL134W, strain LCB3, stronger effect = lower value 1.02 | S. cerevisiae deletion strains, locus YJL168C, strain set2, stronger effect = lower value 1 | S. cerevisiae deletion strains, locus YJL187C, strain SWE1 (second series), stronger effect = lower value 1.02 | [8] 1.03 | [9] 1.03 | S. cerevisiae deletion strains, locus YKL009W, strain mrt4, stronger effect = lower value 0.991 | S. cerevisiae deletion strains, locus YKL068W, stronger effect = lower value 1 | S. cerevisiae deletion strains, locus YKL085W, strain MDH1 (second series), stronger effect = lower value 1 | S. cerevisiae deletion strains, locus YKL085W, strain MDH1, stronger effect = lower value 1 | S. cerevisiae deletion strains, locus YKL190W, strain CNB1, stronger effect = lower value 1.02 | S. cerevisiae deletion strains, locus YKR001C, strain vps1, stronger effect = lower value 0.991 | [10] 1.04 | S. cerevisiae deletion strains, locus YLR058C, strain SHM2, stronger effect = lower value 1.02 | S. cerevisiae deletion strains, locus YLR102C, strain apc9, stronger effect = lower value 0.989 | [11] 1.03 | S. cerevisiae deletion strains, locus YLR268W, strain sec22, stronger effect = lower value 0.997 | S. cerevisiae deletion strains, locus YLR330W, strain CHS5, stronger effect = lower value 1.02 | S. cerevisiae deletion strains, locus YLR342W, strain FKS1 (second series), stronger effect = lower value 1.03 | S. cerevisiae deletion strains, locus YLR371W, strain rom2, stronger effect = lower value 1 | S. cerevisiae deletion strains, locus YLR418C, strain cdc73, stronger effect = lower value 1 | S. cerevisiae deletion strains, locus YML016C, strain PPZ1, stronger effect = lower value 1.03 | S. cerevisiae deletion strains, locus YML032C, strain rad52, stronger effect = lower value 1 | S. cerevisiae deletion strains, locus YML124C, strain tub3, stronger effect = lower value 0.99 | S. cerevisiae deletion strains, locus YMR078C, strain ctf18, stronger effect = lower value 0.988 | S. cerevisiae deletion strains, locus YMR223W, strain ubp8, stronger effect = lower value 0.989 | [12] 1.04 | [13] 0.981 | S. cerevisiae deletion strains, locus YNL067W, strain RPL9B, stronger effect = lower value 1.04 | S. cerevisiae deletion strains, locus YNL128W, strain TEP1, stronger effect = lower value 1.04 | [14] 1.02 | S. cerevisiae deletion strains, locus YNL233W, strain BNI4, stronger effect = lower value 1.03 | S. cerevisiae deletion strains, locus YNL250W, strain rad50, stronger effect = lower value 1 | S. cerevisiae deletion strains, locus YNL271C, strain bni1, stronger effect = lower value 0.998 | S. cerevisiae deletion strains, locus YNL298W, strain CLA4, stronger effect = lower value 1.01 | S. cerevisiae deletion strains, locus YNL307C, strain MCK1, stronger effect = lower value 0.99 | [15] 1.02 | S. cerevisiae deletion strains, locus YNR052C, strain pop2, stronger effect = lower value 0.993 | [16] 1.14 | S. cerevisiae deletion strains, locus YOL012C, strain htz1 0.857 | S. cerevisiae deletion strains, locus YOL147C, strain pex11, stronger effect = lower value 0.992 | S. cerevisiae deletion strains, locus YOR061W, strain CKA2, stronger effect = lower value 1.02 | S. cerevisiae deletion strains, locus YOR069W, strain VPS5, stronger effect = lower value 1.01 | S. cerevisiae deletion strains, locus YOR136W, strain idh2, stronger effect = lower value 0.994 | S. cerevisiae deletion strains, locus YOR144C, strain elg1, stronger effect = lower value 0.993 | S. cerevisiae deletion strains, locus YOR184W, strain ser1, stronger effect = lower value 0.99 | S. cerevisiae deletion strains, locus YOR316C, strain cot1, stronger effect = lower value 0.998 | [17] 1.05 | [18] 1.01 | S. cerevisiae deletion strains, locus YPR119W, strain clb2, stronger effect = lower value 0.984 | S. cerevisiae deletion strains, locus YPR141C, strain kar3, stronger effect = lower value 0.996 | S. cerevisiae deletion strains, locus YPR163C, strain tif3, stronger effect = lower value 0.993 | S. cerevisiae deletion strains, locus YPR167C, strain met16, stronger effect = lower value 0.997 | S. cerevisiae deletion strains, strain wtn01, stronger effect = lower value 0.997 | S. cerevisiae strains, strain wild type, stronger effect = lower value 1.01
